According to ChEMBL document CHEMBL3988442, “University of Dundee, Small-Polar-MMV Screening Library” (2021):
For some assays here: Potency and affinity values are given separately.

Legend:
Set-up in all cases: scale not given: direction of the effect not stated beside the values
[1] = biological target: Protein translocase subunit SecA (Escherichia coli (strain K12)) (UniProt P10408); assay: Assay to Identify E. coli SecA ATPase Inhibitors; format: functional; conditions: 30 µM
[2] = biological target: T1, Ubiquitin-activating enzyme e1, putative (Leishmania donovani (strain BPK282A1)) (UniProt E9BSI1); assay: Leishmania donovani Ubiquitin Activating Enzyme (LdE1); format: functional; conditions: 30 µM
T1 sequence (whole entry): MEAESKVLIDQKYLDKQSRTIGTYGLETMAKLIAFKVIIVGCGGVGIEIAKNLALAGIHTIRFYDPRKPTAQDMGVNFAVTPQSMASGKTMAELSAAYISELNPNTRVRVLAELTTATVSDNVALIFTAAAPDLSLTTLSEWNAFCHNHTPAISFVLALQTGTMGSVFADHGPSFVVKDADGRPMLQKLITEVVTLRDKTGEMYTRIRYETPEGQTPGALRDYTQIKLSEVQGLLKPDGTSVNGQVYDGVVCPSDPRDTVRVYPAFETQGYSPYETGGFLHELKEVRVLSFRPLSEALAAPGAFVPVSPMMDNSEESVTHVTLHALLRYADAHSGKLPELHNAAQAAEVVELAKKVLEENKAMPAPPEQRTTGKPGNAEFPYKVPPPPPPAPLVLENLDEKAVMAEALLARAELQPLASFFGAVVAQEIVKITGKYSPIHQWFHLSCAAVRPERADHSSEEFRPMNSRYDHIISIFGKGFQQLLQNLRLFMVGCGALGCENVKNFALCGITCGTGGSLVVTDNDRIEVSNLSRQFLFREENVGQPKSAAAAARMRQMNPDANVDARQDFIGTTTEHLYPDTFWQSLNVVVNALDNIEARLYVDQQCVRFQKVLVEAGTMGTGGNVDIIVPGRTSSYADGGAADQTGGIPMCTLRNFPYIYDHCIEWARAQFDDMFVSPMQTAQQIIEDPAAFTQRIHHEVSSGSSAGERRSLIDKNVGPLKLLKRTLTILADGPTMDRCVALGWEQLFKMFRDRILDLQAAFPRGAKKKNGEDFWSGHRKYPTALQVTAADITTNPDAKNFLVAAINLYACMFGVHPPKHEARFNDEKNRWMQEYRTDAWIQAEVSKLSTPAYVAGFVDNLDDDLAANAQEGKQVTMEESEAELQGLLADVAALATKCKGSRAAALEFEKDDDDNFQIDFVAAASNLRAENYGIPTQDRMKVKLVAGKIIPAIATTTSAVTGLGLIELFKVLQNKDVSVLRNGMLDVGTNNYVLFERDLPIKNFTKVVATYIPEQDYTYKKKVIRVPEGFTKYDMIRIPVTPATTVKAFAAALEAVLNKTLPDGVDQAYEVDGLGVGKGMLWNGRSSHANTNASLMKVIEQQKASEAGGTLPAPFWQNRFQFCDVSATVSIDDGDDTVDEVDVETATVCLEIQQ

[3] = biological target: AMP-activated protein kinase, AMPK (Homo sapiens) (UniProt P54646+O43741+P54619+Q9UGJ0+Q9Y478+Q13131+Q9UGI9); assay: AMP-dependent Kinase enzyme assay. An in vitro enzyme assay that detects ADP turnover that is directly proportional to AMPK activity. This uses naive AMPK that is activated during the assay with MK-8722; format: functional; conditions: 30 µM
[4] = biological target: Sialic acid-binding Ig-like lectin 9 (Homo sapiens) (UniProt Q9Y336); assay: Hs-Siglec9 ALPHAscreen SOP 20170721; conditions: 10 µM
Sialic acid-binding Ig-like lectin 9 (Homo sapiens), sequence (Q9Y336 whole entry): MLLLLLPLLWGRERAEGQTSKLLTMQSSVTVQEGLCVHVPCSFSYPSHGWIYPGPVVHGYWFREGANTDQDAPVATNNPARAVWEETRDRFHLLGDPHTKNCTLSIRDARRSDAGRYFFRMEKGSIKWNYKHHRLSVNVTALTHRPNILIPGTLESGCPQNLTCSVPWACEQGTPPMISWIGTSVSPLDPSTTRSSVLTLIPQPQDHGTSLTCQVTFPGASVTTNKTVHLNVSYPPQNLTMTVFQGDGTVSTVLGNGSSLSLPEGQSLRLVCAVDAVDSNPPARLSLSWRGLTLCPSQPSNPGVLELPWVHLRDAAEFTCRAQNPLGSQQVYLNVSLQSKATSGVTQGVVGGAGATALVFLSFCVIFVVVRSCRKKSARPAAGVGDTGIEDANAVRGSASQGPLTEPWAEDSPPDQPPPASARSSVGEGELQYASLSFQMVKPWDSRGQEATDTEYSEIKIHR

Trypanosoma cruzi = assay: Trypanosoma cruzi phosphomannomutase and mannose-1-phosphate guanylyltransferase assay; format: functional; conditions: 10 µM
[5] = biological target: T2, Arginase-2, mitochondrial (Homo sapiens) (UniProt P78540); assay: in vitro enzyme assay to detect the production of urea directly proportional to the activity of Arginase II; format: functional; conditions: 33.3 µM; note: in the data most compounds retested in dose-response had high values
T2 sequence (whole entry): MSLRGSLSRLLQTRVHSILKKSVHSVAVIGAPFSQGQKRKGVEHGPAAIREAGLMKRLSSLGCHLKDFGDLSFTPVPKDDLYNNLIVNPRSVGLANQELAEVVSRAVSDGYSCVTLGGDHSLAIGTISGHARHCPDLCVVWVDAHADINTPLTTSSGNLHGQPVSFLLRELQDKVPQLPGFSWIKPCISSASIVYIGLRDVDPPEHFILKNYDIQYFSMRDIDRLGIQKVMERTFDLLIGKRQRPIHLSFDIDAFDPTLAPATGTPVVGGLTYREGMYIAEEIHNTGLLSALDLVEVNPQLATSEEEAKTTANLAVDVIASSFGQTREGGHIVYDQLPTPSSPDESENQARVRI

[6] = biological target: T3, Proteasome subunit beta (Trypanosoma cruzi) (UniProt O96673); assay: Trypanosoma cruzi proteasome chymotrypsin-like activity (TcProtChymo) assay.; note: in the data most compounds retested in dose-response had high values; format: functional; conditions: 9.37 µM
T3 sequence (whole entry): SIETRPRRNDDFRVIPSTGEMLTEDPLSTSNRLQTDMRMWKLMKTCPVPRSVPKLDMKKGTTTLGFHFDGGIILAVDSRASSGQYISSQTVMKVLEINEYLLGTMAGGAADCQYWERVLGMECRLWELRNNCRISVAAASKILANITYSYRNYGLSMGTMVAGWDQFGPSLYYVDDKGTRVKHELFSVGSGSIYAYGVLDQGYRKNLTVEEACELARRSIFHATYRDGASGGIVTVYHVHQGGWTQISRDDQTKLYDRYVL

Homo sapiens = species on record: Homo sapiens; assay: To identify inhibition of the IFN signalling (Jak-Stat) pathway via expression of an eGFP reporter gene under the control of an IFN-stimulated response element (ISRE) containing MxA promoter.; format: functional; conditions: 30 µM
[7] = biological target: T4, Tyrosyl-tRNA synthetase, putative (Trypanosoma cruzi (strain CL Brener)) (UniProt Q4DSP6); assay: Trypanosoma cruzi tyrosyl tRNA synthetase (TcYRS) _High Tyrosine SOP; format: functional; conditions: 30 µM; note: in the data most compounds retested in dose-response had high values
T4 sequence (whole entry): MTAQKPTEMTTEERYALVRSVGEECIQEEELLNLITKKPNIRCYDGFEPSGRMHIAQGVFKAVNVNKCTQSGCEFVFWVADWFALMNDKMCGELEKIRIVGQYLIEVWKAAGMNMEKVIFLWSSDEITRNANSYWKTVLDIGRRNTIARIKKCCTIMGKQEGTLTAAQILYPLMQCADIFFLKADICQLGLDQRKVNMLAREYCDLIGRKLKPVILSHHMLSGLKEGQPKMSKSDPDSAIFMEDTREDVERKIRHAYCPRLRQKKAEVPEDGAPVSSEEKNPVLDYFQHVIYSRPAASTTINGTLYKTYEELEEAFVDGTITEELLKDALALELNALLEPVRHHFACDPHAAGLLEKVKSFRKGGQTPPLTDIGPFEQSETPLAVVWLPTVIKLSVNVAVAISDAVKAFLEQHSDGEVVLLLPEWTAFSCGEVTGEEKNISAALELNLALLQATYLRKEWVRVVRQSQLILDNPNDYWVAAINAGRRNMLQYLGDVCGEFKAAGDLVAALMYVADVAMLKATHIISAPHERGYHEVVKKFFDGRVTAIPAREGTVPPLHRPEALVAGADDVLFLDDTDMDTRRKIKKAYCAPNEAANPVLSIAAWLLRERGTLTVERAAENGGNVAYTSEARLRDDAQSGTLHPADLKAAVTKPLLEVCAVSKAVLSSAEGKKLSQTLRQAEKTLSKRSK

[8] = biological target: T4, Tyrosyl-tRNA synthetase, putative (Trypanosoma cruzi (strain CL Brener)); assay: Trypanosoma cruzi tyrosyl tRNA synthetase (TcYRS) SOP; format: functional; conditions: 30 µM
[9] = biological target: Chromo domain-containing protein 1 (Saccharomyces cerevisiae (strain ATCC 204508 / S288c) (Baker's yeast)) (UniProt P32657); assay: ScCHD-1 Enzyme Inhibition Assay; format: functional; conditions: 30 µM; note: in the data most compounds retested in dose-response had high values
Chromo domain-containing protein 1 (Saccharomyces cerevisiae (strain ATCC 204508 / S288c) (Baker's yeast)), sequence (P32657 whole entry, the tested form may be a part): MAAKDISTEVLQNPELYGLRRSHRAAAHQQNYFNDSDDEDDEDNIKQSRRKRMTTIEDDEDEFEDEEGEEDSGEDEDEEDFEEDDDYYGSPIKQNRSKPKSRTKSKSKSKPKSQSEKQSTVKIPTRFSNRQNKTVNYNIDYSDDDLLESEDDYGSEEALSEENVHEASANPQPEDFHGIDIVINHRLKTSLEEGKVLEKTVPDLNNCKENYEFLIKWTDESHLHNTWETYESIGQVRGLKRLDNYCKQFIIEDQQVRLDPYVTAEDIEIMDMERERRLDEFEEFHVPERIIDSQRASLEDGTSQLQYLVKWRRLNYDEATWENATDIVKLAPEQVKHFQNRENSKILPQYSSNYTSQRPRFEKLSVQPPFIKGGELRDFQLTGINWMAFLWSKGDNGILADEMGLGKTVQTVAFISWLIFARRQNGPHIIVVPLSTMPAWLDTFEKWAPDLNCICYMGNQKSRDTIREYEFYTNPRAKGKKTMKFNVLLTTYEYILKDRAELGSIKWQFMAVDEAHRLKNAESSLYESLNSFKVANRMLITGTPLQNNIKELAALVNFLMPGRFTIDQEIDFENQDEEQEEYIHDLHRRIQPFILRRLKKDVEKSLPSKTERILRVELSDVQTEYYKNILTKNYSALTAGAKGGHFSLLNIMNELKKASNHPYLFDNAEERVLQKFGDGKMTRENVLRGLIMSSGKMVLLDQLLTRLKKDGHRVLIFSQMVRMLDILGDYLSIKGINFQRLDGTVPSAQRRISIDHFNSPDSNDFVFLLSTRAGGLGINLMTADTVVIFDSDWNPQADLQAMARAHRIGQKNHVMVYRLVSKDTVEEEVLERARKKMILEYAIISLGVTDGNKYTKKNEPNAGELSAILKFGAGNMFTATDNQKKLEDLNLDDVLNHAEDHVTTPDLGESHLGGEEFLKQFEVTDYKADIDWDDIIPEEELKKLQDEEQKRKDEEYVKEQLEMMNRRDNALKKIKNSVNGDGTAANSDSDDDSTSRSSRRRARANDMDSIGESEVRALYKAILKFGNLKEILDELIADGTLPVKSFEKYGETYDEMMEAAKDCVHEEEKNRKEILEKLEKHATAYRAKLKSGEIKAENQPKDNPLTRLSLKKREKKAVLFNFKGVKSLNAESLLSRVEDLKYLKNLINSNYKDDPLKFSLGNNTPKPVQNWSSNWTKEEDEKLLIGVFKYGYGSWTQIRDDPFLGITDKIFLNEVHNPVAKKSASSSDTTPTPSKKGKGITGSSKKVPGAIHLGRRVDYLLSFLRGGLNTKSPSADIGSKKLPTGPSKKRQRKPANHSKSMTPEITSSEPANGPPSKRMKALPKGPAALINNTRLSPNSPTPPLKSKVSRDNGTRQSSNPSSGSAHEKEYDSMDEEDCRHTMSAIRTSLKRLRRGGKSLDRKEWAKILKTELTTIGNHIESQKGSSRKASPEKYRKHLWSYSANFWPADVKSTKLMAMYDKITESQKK

Protein translocase subunit SecA (Escherichia coli (strain K12)), sequence (P10408 whole entry): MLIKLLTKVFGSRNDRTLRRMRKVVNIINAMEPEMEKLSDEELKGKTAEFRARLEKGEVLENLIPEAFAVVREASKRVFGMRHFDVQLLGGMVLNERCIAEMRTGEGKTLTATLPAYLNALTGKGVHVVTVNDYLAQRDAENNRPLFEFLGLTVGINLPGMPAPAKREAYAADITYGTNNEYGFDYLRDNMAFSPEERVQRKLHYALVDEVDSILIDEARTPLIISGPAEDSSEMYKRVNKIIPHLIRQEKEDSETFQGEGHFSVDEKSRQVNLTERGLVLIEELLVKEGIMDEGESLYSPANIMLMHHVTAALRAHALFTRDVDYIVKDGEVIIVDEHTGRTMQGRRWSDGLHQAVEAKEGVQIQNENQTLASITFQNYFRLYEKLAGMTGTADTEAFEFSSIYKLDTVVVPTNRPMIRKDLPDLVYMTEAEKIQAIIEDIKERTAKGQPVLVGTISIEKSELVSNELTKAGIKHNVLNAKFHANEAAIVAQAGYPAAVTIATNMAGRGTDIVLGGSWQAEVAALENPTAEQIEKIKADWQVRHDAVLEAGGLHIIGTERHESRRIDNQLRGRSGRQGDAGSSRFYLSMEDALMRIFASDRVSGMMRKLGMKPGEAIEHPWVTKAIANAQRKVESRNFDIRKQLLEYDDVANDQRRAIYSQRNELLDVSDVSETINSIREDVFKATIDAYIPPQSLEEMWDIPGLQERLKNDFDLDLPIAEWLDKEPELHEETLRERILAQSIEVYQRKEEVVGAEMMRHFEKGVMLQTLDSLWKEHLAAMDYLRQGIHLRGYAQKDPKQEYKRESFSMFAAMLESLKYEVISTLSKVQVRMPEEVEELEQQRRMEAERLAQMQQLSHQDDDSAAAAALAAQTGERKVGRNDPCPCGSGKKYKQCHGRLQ

| Compound | Percent Effect [1] [%] | Percent Effect [2] [%] | Percent Effect [3] [%] | Percent Effect [4] [%] | Percent Effect (Trypanosoma cruzi) [%] | Percent Effect [5] [%] | Percent Effect [6] [%] | Percent Effect (Homo sapiens) [%] | Percent Effect [7] [%] | Percent Effect [8] [%] | Percent Effect [9] [%] |
| --- | --- | --- | --- | --- | --- | --- | --- | --- | --- | --- | --- |
| CC(C)(C)OC(=O)N1CCCc2ccc(NCc3ncc[nH]3)cc21 | -8.07 | 2.6 | 1.02 | 4.72 | -4.03 | -11 | 4.66 | 7.74 | 1.07 | -3.7 | -0.00165 |
| Cc1cc(CN2CCN(C(c3ccccc3)c3ccccc3)CC2)no1 | -4.43 | 12.7 | -1.9 | 14.9 | -2.55 | 1.14 | 2.87 | 15.5 | 8.37 | 11.4 | -8.11 |
| Cn1c(Nc2cn[nH]c2)c(C#N)c(=O)n(C)c1=O | -7.22 | 5.41 | -1.11 | -6.81 | -8.31 | -1.74 | 14.3 | -8.26 | -3.23 | 1.24 | -4.94 |
| N#Cc1ccc(CNCC2CCN(CCO)CC2)cc1 | -1.19 | 5.48 | -0.789 | -1.57 | -7.05 | 5 | 9.58 | 11.5 | 0 | 10 | -2.99 |
| O=C(Cn1c(=O)n(Cc2ccco2)c2ncccc21)NC1CCCCC1 | -8.09 | 14.9 | -4.42 | 11.5 | 8.5 | -4.41 | 18.6 | 3.85 | 6.45 | 14.3 | 53 |
| Cc1ccc(Cc2cnc(NC(=O)C3CNC(=O)N3)s2)cc1F (configuration not stated) | -2.83 | 8.86 | 4.79 | 5.91 | 0.308 | 1.5 | 16.6 | -4.36 | -3.12 | 17.7 | -8.88 |
| Cc1nc2ccnn2c(C)c1CCC(=O)N1CCN(C2CC2)CC1 | -4.83 | 18.4 | 9.42 | -13.6 | -7.38 | 0.719 | 10.9 | 7.93 | 4.43 | 13.6 | -7.28 |
| Cc1nc(CN2C(=O)CC[C@H]3[C@@H]2CCN3C(=O)c2ccsc2)cs1 | 2.29 | 10.8 | 2.71 | -8.13 | 4.2 | -1.59 | 28 | -19.9 | 5.41 | 15.4 | -0.758 |
| CC(=O)Nc1cccc(OCCNC(=O)N(C)Cc2ccco2)c1 | -4.59 | 2.63 | 7.27 | -2.99 | 1.46 | -4.73 | 6.62 | -1.59 | 4.25 | 0 | -3.97 |
| COc1ccnc(N2CCN(C(=O)Cc3ccc(C#N)cc3)CC2)n1 | -3.03 | 13 | -3.06 | 0.369 | 3.82 | 1.9 | 12.7 | 7.36 | 7.62 | 23.5 | -7.06 |
| CC(Cn1cccn1)NC(=O)Nc1nnc(C2CC2)s1 (configuration not stated) | -8.16 | 13 | 2.37 | 7.36 | 1.12 | -0.356 | -0.845 | 10.7 | 7.77 | 12.2 | -5.78 |
| Cn1ccc(C(=O)NC2CCN(c3ncccn3)CC2)cc1=O | -2.08 | 13.5 | -7.39 | 7.92 | -0.0943 | 0.401 | 9.73 | 5.6 | 1.48 | 11.1 | -9.93 |
| Cc1cccc(CNC(CN2CCN(C)CC2)c2ccccc2)c1 (configuration not stated) | -2.61 | 8.11 | -13.3 | 17.7 | 3.23 | 29.5 | 7.3 | 25.7 | 5.38 | 11.1 | -5.02 |
| CN(C)C(=O)[C@@H]1CCO[C@@H]2CCN(CCc3ccccc3)C[C@@H]21 | -1.12 | 10.8 | -3.68 | 0.659 | 2.15 | 38.8 | 9.21 | 0.342 | -4.95 | 15.8 | -6.78 |
| Cc1cc(NC(=O)CN2CCN(c3nccs3)C(C)C2)n(C)n1 (configuration not stated) | -1.17 | -2.7 | -3.28 | 12 | 0.279 | 0.924 | 4.49 | -4.36 | 1.98 | 3.66 | 10.5 |
| Cc1nc(C)n(CC2CCCCN2CC(=O)Nc2nncs2)n1 (configuration not stated) | -8.22 | 2.67 | -1.04 | 1.02 | -2.04 | 2.6 | 2.79 | -3.85 | 2.73 | 11.1 | -5.05 |
| c1cnn(C2CN(Cc3nc(-c4ccsc4)no3)C2)c1 | -3.15 | -10.5 | -7.01 | 2.96 | 8.27 | 1.15 | 12.7 | -0.515 | 4.41 | 12.2 | -4.96 |
| CC(C)c1noc(CCCC(=O)N2CCN(Cc3ccncc3)CC2)n1 | -2.42 | 22.8 | -9.61 | -9.55 | 3.87 | -6.84 | 12.2 | 11.6 | 5.42 | 21.5 | -6.65 |
| CC(C)CCN1Cc2c(C(=O)O)ncn2-c2ccccc2S1(=O)=O | 0.538 | 16.2 | 16.3 | -10.3 | -3.42 | 0.319 | 10.7 | 10.4 | 4.32 | 10.3 | -8.5 |
| CCCn1nc2c(cc1=O)CN(Cc1nc(CCOC)no1)CC2 | -1.92 | 0 | -119 | -3.46 | -0.781 | 0.417 | 10.6 | -1.9 | -7.92 | -6.1 | -7.2 |
| CNc1nc(CNC(=O)Nc2cccc(F)c2)cs1 | -4.85 | 8.11 | -3.94 | 12.7 | -1.39 | -4.99 | 1.62 | 1.99 | 5.94 | 6.1 | 8.34 |
| COCCNC(=O)CCc1c(C)nn(-c2nc(C)c(C)c(=O)[nH]2)c1C | 0.376 | 7.79 | -3.21 | -3.83 | -7 | 23.9 | 8.01 | 4.73 | 8.47 | 14.1 | -7.76 |
